# Choline anaer gr: growth inhibitors of anaerobic choline-fed gram-negatives, minimal medium, absorbance; 55,000 compounds, 0.2% hits; Gram-negative bacterium anaerobic choline minimal medium; active compounds read low; calls only; AID 1963822, 2024; call rule not given here
# * marks the source's active call; other numbers are inactive results; i = inactive; + = active, no number; ! = a repeat was not active. This excerpt belongs to a sample that is enriched for hits.
SMILES,Choline anaer gr
Cc1cc2n(n1)CC(C)(C(=O)NCc1ccc(F)cc1)N(c1ccc(F)cc1)C2=O (configuration not stated),i
CCCN1CCc2nc(NC(=O)c3ccc(S(=O)(=O)N4CCc5ccccc5C4)cc3)sc2C1,i
CCCCC/C=C\C/C=C\CCCCCCCC(=O)O,i
COc1ccc(NC(=O)CSc2nccc3c2ccn3C)c(OC)c1,i
Oc1ccc(C2NCCc3c2[nH]c2ccc(Cl)cc32)cc1 (configuration not stated),+
CCOc1ccc(NC(=O)C(C)Sc2nc3c(c(=O)[nH]2)CCCC3)cc1 (configuration not stated),i
NC[C@@H]1O[C@H](C23CC4CC(CC(C4)C2)C3)Cc2c1ccc(O)c2O,+!
Cc1[nH]c(C)c(S(=O)(=O)N2CCC(C(=O)N3CCC(C)CC3)CC2)c1C(=O)N1CCCCC1,i
O=C(Nc1ccc(N2CCC(Cc3ccccc3)CC2)cc1C(=O)O)c1ccccc1Cl,+
COc1ccc(CN(C(=O)c2sc3ccccc3c2Cl)c2ccccn2)cc1OC,i
O=C(CC1CCCC1)N1CCN(Cc2noc(-c3ccccc3)n2)CC1,i
CN(C)CCC=C1c2ccccc2Sc2ccc(Cl)cc21,+
COc1ccc(C2Nc3ccccc3-n3cc4c(=O)n(C)c(=O)n(C)c4c32)c(OC)c1 (configuration not stated),+
O=C(Nc1ccc(F)c(Cl)c1)c1cccc(Nc2ncc(-c3ccc(F)cc3)cn2)c1,i
CS(=O)(=O)c1nc2ccc(NS(=O)(=O)c3cccc4nsnc34)cc2s1,i
CC1CS(=O)(=O)N(c2ccc(C(=O)NCCc3c[nH]c4ccccc34)c(Cl)c2)C1=O (configuration not stated),i
CNC(=O)c1nn(-c2ccccc2C)nc1CO,i
Cc1ccc(C)c(NC(=O)N2CCN(c3cc(=O)n4nc(-c5ccccc5C)sc4n3)CC2)c1,i
O=C(Nc1n[nH]c(-c2ccccc2)n1)c1ccc(Cl)cc1,i
COc1ccccc1CNC(=O)c1ccc(N2CCCC2)c(NC(=O)Nc2ccccc2Cl)c1,i
COc1cc(OC)c(NCC(O)Cn2nnnc2-c2ccccc2)cc1Cl (configuration not stated),i
COc1ccc(-c2nonc2NC(=O)C(C)Oc2cc(C)c(Cl)c(C)c2)cc1C (configuration not stated),i
COCC1=C(C(=O)OC(C)OC(=O)OC(C)C)N2C(=O)C(NC(=O)C(=NOC)c3csc(N)n3)C2SC1 (configuration not stated),i
Cc1nc(OCC(=O)Nc2ccc(F)cc2F)c2ccccc2n1,+
CCCCNC(=O)CSc1nc(-c2ccc(C(C)C)cc2)no1,+
SMILES,Choline anaer gr
CCc1cccc(C)c1-n1nnnc1C(C)(C)NC,i
CN1CCN(CCc2ccc(Cl)c(Cl)c2)CC1,+
CC/C=C\C/C=C\C/C=C\CCCCCCCC(=O)O,i
Cn1c(=O)n(C)c2cc(S(=O)(=O)Nc3ccc(F)cc3F)c(Cl)cc21,i
O=C(CCC(=O)N1Cc2cccn2-c2ccccc21)NCc1ccc2c(c1)OCO2,i
CC(C)C(=O)Nc1noc2ccccc12,i
Cn1c(=O)n(C)c2cc(N3CCCC3)c(NC(=O)Nc3ccc4c(c3)OCCO4)cc21,+
NC(=O)CSc1nnc2n(CCC(=O)NC3CCCCC3)c(=O)c3ccccc3n12,i
Cc1nc(-c2csc(S(=O)(=O)NC3CCCCCC3)c2)sc1C,i
CCN(CC)CCCNC(=O)CCCN1C(=O)c2cccnc2Oc2ccc(Cl)cc21,i
CC(C)Cc1cc(-c2nnc3sc(-c4ccccc4F)nn23)n[nH]1,i
Cc1nn(-c2nc3ccccc3[nH]2)c2c1C(c1ccc(F)cc1F)CC(=O)N2 (configuration not stated),i
Cc1cccc(Cn2nc(C)c3c(C)onc3c2=O)c1,i
Cc1cc(C)cc(NC(=O)Nc2cc3c(cc2N2CCCC2)n(C)c(=O)n3C)c1,i
Cc1csc(NC(=O)c2nc3ccccc3nc2Cl)n1,i
CCCOc1ccc(C2NCCc3c2[nH]c2ccccc32)cc1OC (configuration not stated),i
Cc1ccc(C2Nc3ccccc3-n3cc4c(=O)n(C)c(=O)n(C)c4c32)c(O)c1 (configuration not stated),+
CC(C)c1ccc(-c2noc(SCC(=O)Nc3ccccc3Cl)n2)cc1,i
NC(=O)c1cnn2c3c(cnc12)CCCCCC3,i
CCCn1c(=O)c2ccc(C(=O)NC(C)C)cc2n2c(=O)n(CC(=O)Nc3ccc(C)c(C)c3)nc12,i
O=C(CN1N=C(c2ccccc2F)c2cc(Cl)ccc2S1(=O)=O)NC1CCCC1,i
Cc1noc(C(=O)N2CCCCC2C)c1Cl (configuration not stated),i
CC(=O)Nc1ccc(NS(=O)(=O)c2ccc3c(c2)CCCC(=O)N3)cc1,i
CC(C)c1nnc(-c2ccc(S(=O)(=O)N3CCCCC3)o2)o1,i
CN1C(=O)c2ccccc2Sc2cc(-c3noc(-c4ccc5c(c4)OCO5)n3)ccc21,i
SMILES,Choline anaer gr
O=C1Nc2ccccc2SC1C(=O)N1CCC(C(=O)N2CCn3c2nc2ccccc23)CC1 (configuration not stated),i
CCCn1c(=O)c2ccccc2n2c(=O)n(CC(=O)c3ccc(OC)cc3)nc12,i
CCCCC/C=C\C/C=C\CC1OC1C/C=C\CCCC(=O)O (configuration not stated),i
O=C(c1ccc(NC2CCCC2)nn1)N1CCc2ccccc21,i
O=C(c1cc(NS(=O)(=O)c2ccccc2)ccn1)N1CCCCC1,i
Nc1nc(Cl)nc2c1ncn2[C@@H]1O[C@H](CO)[C@@H](O)[C@@H]1F,+!
CCc1ccccc1NC(=O)C1CCN(S(=O)(=O)c2c(C)[nH]c(C)c2C(=O)N2CCCC2)CC1,i
Cc1cc(N2CCN(C)CC2)nc(N2CCN(S(=O)(=O)c3ccc(Br)cc3)CC2)n1,i
CCc1ccc(-n2[nH]c3c(c2=O)Cc2cc(Cl)ccc2O3)cc1,i
CSc1ccc2c(c1)N(CCC1CCCCN1C)c1ccccc1S2 (configuration not stated),i
O=C(COc1ccc(-c2cnc3ccccc3n2)cc1)Nc1cc(F)ccc1F,i
Cc1noc(C)c1C1CCCN1C(=O)c1cc(C2CC2)on1 (configuration not stated),+
CCC(=O)OCc1cnc(C)c2oc(=O)c(C(=O)Nc3ccccc3OC)cc12,i
O=S(=O)(NC1CCCCC1)c1ccc(-c2nnc(C3CCC3)o2)o1,i
CCOc1cc(C2NCCc3c2[nH]c2ccc(Cl)cc32)ccc1O (configuration not stated),+
NC(N)=NC(=O)Cc1c(Cl)cccc1Cl,i
Nc1nc(Cl)nc2c1ncn2[C@H]1C[C@H](O)[C@@H](CO)O1,i
COc1ccccc1N1CCN(c2ccc(C(=O)N3CCc4ccccc43)nn2)CC1,i
Cc1noc2nc[nH]c(=O)c12,+
O=C(Nc1nc2ccccc2s1)c1ccc(S(=O)(=O)N2CCc3ccccc3C2)cc1,i
CCCN1CCN(CCCN2C(=O)c3cc4oc(C)cc4n3CC2(C)C(=O)NC2CCCCC2)CC1 (configuration not stated),i
CN1CCCN(c2ncnc3c2CCC3)CC1,i
Cn1cc(S(=O)(=O)N2CCCCC2)cc1C(=O)Nc1ccc2c(c1)OCCO2,i
CCc1ccc(OCc2nc(CCN(C)C(=O)Nc3ccc(C(=O)OC)cc3)no2)cc1,+
Cc1nc(CN2C(=O)COc3cc(S(=O)(=O)N4CCC(C)CC4)c(Cl)cc32)no1,i
CCCCNC(=O)CSc1nnc(-c2cc3ccccc3n2C)o1,i
O=S1(=O)NC(=NCc2ccc3c(c2)OCO3)Nc2ccccc21,i

# Bioassay records (PubChem)
